# Compound activity as filed in PubChem BioAssay.
# DAT uptake mod – changed hDAT dopamine uptake under cocaine IC80, either direction, primary screen, cocaine antagonist project, cell-based, LLC-PK1 hDAT, [14C]-dopamine uptake, MLSMR | Sodium-dependent dopamine transporter (Homo sapiens), Q01959 | LLC-PK1 hDAT cells, [14C]-dopamine uptake with cocaine IC80; actives deviate in either direction | B-score at 10 µM | 110,000 compounds, 1.3% hits;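 active = Z score or B-score, a plate-position-corrected score, falls beyond the plate's 99.7% confidence bounds, in either direction; inactive = both scores lie inside the 99.7% bounds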;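 also: scored against the spread of the other compound wells on the same plate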
# ERa SRC1 inh – ERα–SRC-1 coactivator interaction inhibitors, primary screen, biochemical, TR-FRET, ERα LBD, estradiol-bound | Estrogen receptor (Homo sapiens), P03372 | TR-FRET ER-alpha LBD / SRC-1 peptide | inhibition, % at 25.6 µM | 86,000 compounds, 1.7% hits | AID 629, 2007; in the data active = inhibition above about 50%;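 also: 0% = receptor plus peptide control and 100% = peptide only without receptor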
# Target sequence (P03372 whole entry, looked up, the tested form may be a part): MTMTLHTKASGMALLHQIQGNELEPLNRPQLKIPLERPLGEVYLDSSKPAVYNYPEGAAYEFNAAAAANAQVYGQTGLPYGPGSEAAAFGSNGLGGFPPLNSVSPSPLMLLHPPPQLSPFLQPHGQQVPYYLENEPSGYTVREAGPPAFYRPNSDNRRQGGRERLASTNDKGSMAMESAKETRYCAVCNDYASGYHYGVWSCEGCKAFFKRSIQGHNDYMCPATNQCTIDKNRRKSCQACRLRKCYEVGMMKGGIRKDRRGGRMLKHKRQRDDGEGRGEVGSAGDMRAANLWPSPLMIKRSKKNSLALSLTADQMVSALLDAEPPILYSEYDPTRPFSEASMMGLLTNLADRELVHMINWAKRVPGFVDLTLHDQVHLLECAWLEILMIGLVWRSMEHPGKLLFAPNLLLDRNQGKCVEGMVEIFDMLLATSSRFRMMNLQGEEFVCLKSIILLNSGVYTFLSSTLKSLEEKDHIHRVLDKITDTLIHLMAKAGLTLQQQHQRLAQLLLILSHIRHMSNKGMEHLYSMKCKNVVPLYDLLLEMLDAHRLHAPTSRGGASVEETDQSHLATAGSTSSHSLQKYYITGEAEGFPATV
# ERa coact pot – enhancers of ERα–SRC-1 coactivator binding, primary screen, biochemical, TR-FRET, ERα LBD, low estradiol; Estrogen receptor (Homo sapiens), P03372; TR-FRET ERalpha-LBD/SRC-Cy5 coactivator binding, 2 h; 100 = basal binding, no effect; coactivator binding (% of control), % at 25.6 µM; 86,000 compounds, 1.3% hits; AID 639, 2007; in the data active = activity above about 200%;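 also: binding measured in presence of low estradiol as agonist stimulus; 0% = peptide alone without receptor and 100% = receptor with peptide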
# ERb coact inh – inhibitors of ERβ-SRC1 coactivator interaction, primary screen, biochemical, TR-FRET, ERβ LBD, SRC-1 peptide | 86,000 compounds, 1.3% hits | TR-FRET ER-beta LBD / SRC1-Cy5 peptide binding; receptor agonist-loaded with 1 µM estradiol | inhibition, % at 25.6 µM | Estrogen receptor beta (Homo sapiens), Q92731;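 active = compounds whose percent inhibition of the receptor-coactivator binding signal exceeds about 50% in the single-dose screen, limit read from the data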;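 also: 0% = receptor plus peptide wells without compound and 100% = peptide-only wells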
# MT1-MMP txn act – MT1-MMP promoter reporter activation – cell-based, luciferase luminescence, primary screen; HT1080 MT1-MMP promoter luciferase reporter, overnight; hits give high values; activation factor at 10 µM; 86,000 compounds, 0.16% hits;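 active = activation factor of at least 2 for MT1-MMP transcription at 10 µM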
# The depositor's hits bear a star; . = no result given; [ ] = another dose, or the depositor's remark. In the library only some 3.8% were active in any assay of this set; here they are far more common.
SMILES,DAT uptake mod,ERa SRC1 inh,ERa coact pot,ERb coact inh,MT1-MMP txn act
COc1cc2cc(C(c3nnnn3C(C)(C)C)N3CCc4ccccc43)c(=O)[nH]c2cc1OC (stereo not drawn),1.4,-7,98,0,1
Cn1cc(C[C@H](NC(=O)OC(C)(C)C)C(=O)N[C@@H](CO)Cc2ccccc2)c2ccccc21,0.3,.,.,.,.
CCOc1ccc(N=C2NC(=O)S/C2=C\c2ccc(OC)cc2)cc1,0.83,67*,194,50*,1.3
CCCn1nc(NC(=O)c2ccncc2)c2cc3ccccc3nc21,0.66,3,124,-2,1.1
CCOc1ccc2nc(NC(=O)CSc3nc(SC)ns3)sc2c1,1,.,.,.,.
O=C(Nc1nc(-c2cc(Cl)sc2Cl)cs1)c1ccc(Br)s1,-0.46,.,.,.,.
c1ccc(Cn2ncc3c2ncn2c(-c4ccncc4)nnc32)cc1,.,-7,110,-5,1.1
O=C1C2C3CCC(C3NCc3ccccc3)C2C(=O)N1Cc1ccccc1 (stereo not drawn),0.047,.,.,.,.
COc1ccccc1NC(=O)c1c(NC(=O)c2ccco2)sc2c1CCC2,-1.1,70*[fluorescence artefact?],177,34,1.1
O=C(Nc1cccc(C(F)(F)F)c1)N(Cc1ccc(Cl)cc1)CC(O)C(F)(F)F (stereo not drawn),-0.4,.,.,.,.
CCOC(=O)N1CCN(S(=O)(=O)c2cc(Cl)c(OC)cc2Cl)CC1,1.6*,-4,110,-6,1.1
CCOC(=O)CSc1nc2cc(OCC)ccc2cc1C#N,-0.68,12,351*[fluorescence artefact?],18,1.7
CC(=O)Nc1nnc(SCC(=O)NCCOc2ccccc2)s1,-8*,-1,132,-2,1.1
COc1ccc(N2C(=O)CSC2c2ccncc2)cc1 (stereo not drawn),-7.4*,-20,90,-21,1.1
COc1ccc(-c2cn3cc(Cl)ccc3n2)cc1OC,0.93,0,104,-2,1.9
CCCCCCN(C(=O)CCCCCN1C(=O)NC(c2cccc([N+](=O)[O-])c2)C(C(=O)OCc2ccccc2)=C1C)C(C(=O)NCCCC)c1ccc(OCC(=O)OC)c(C(=O)OC)c1 (stereo not drawn),.,.,.,.,1.1
CCN(CC)CCOC(=O)C1c2ccccc2Oc2ccccc21,0.24,-12,105,74*[fluorescence artefact?],1
COCC(=O)Nc1ccc(S(=O)(=O)Nc2ncccn2)cc1,0.12,.,.,.,.
C=CCn1c(=O)c(C#N)cc2c(=O)n3ccccc3nc21,-0.095,55*,41,57*,1.2
COC(=O)Cn1c2ccc(OC)cc2c2nc3ccccc3nc21,0.71,5,174,-4,1.1
Cc1ccc(-c2cc(C(=O)NCc3ccco3)no2)cc1,0.27,-9,112,-21,1.2
CCOC(=O)c1ccc(NC(=O)CN2C(=O)CSC2=O)cc1,0.46,1,98,-8,1.1
CCOC(=O)c1sc(NC(=O)C2C3C=CC(C3)C2C(=O)O)nc1C (stereo not drawn),-1.1,-9,190,-2,0.9
Cn1c(/C=N/c2nc3ccccc3[nH]2)nc2ccccc21,-2.4*,-22,106,-24,1.2
C[C@H](O)CC1=C[C@H](O)[C@@H](C)OC1=O,-1.2,.,.,.,.
SMILES,DAT uptake mod,ERa SRC1 inh,ERa coact pot,ERb coact inh,MT1-MMP txn act
COC(=O)[C@@]1(Cc2ccccc2)[C@H]2c3cc(C(=O)N(C)C)n(Cc4cc(F)c(F)c(F)c4)c3C[C@H]2CN1C(=O)c1ccccc1,.,.,.,.,1.2
O=C(CSc1nnc(-c2cccs2)n1-c1ccccc1)N1CCc2ccccc21,.,12,925*[fluorescence artefact?],-1,0.9
Cc1oc2cc(O)cc(C)c2c(=O)c1-c1cnn(-c2ccccc2)c1,0.062,14,236*[fluorescence artefact?],-10,1.2
c1ccc(-n2ncc3c(NCC4CCCO4)ncnc32)cc1 (stereo not drawn),1.7,-5,117,-3,1.5
COc1ccc(NC(=O)C2CC(=O)OC23CCOC(C)(C)C3)cc1 (stereo not drawn),-0.42,-1,96,6,1
CCOC(=O)C[C@H]1c2cc(F)ccc2S(=O)(=O)N1Cc1ccc(OC)cc1,0.37,.,.,.,.
Cc1nc(N2CCN(C)CC2)[nH]c(=O)c1Cc1cccc2ccccc12,2.5*,5,96,2,1.2
CC(C)C[C@@H]1NC(=O)[C@H](C(C)C)NC(=O)c2cc([N+](=O)[O-])cc(I)c2OCC[C@@H](C(N)=O)NC1=O,-0.001,.,.,.,.
COc1ccccc1OCc1nnc(SCC(=O)NCc2ccco2)n1Cc1ccco1,0.73,37,207*[fluorescence artefact?],29,1
COCCn1c(C(=O)N2CCCC2)cc2c1C[C@H]1CN(C(=O)c3ccccc3)[C@@](Cc3ccc(OC)cc3)(C(=O)OC)[C@@H]21,.,.,.,.,1.1
CC(C)c1nc2sc3c(NCc4ccccc4)ncnc3c2c2c1COC(C)(C)C2,-0.24,10,366*[fluorescence artefact?],25,1
O=C1c2cnccc2CN1Cc1ccccc1,-0.3,-4,92,-3,1.2
COc1ccc(C2C(C(=O)c3ccc(C)o3)=C(O)C(=O)N2c2cc(C)on2)cc1OC (stereo not drawn),0.39,-2,117,1,1.1
CCC(=O)NC(=S)Nc1ccc(Cl)cn1,2.2*,.,.,.,.
CSCC(=O)NS(=O)(=O)c1ccc(C)cc1,0.39,.,.,.,1.1
O=S(=O)(Nc1nnc(-c2ccccc2)s1)c1ccc(Cl)cc1,-3*,3,126,6,1.3
CN1CCCc2cc(C=O)ccc21,1.1,-2,99,-2,1
Cc1[nH]n2c(=O)c3c(nc2c1-c1ccc(Cl)cc1)CCC3,-2.7*,-14,103,-9,0.9
CCC1=C2CC[C@H]3C(=O)N(CC)C(=O)[C@H]3[C@H]2[C@@]2(C)C(=NCC(=O)OC)OC(=O)N2C1=O,.,.,.,.,1.1
COc1cc(C(=O)N2CCCN(c3nc4cc(C)ccc4cc3C#N)CC2)cc(OC)c1OC,0.26,6,80,5,1.1
CCCCN(CC)Cc1ccc(CNC(=O)Nc2ccc(OCC)cc2)o1,-4.1*,-4,81,6,1.1
CCCCCc1nnc(NC(=O)Cc2cccs2)s1,0.94,94*[fluorescence artefact?],20,82*,1.1
COc1cc2c3nnc(-c4ccc(F)cc4)c-3cn(Cc3ccc(C)cc3)c2cc1OC,-1.5,6,591*[fluorescence artefact?],51*[fluorescence artefact?],.
Cc1ccc(C2=NN3C(C2)c2ccccc2OC32C(=O)Nc3ccccc32)cc1 (stereo not drawn),0.26,6,73,9,2*
CC(=O)C[C@H]1c2cc(F)ccc2S(=O)(=O)N1c1ccc(N(C)C)cc1,0.97,.,.,.,.
CCN(Cc1ccncc1)C(=O)C1CCN(S(=O)(=O)c2cccs2)CC1,0.86,-7,101,4,1
Cc1ccc(N2CCN(c3cc(C)nc4c5c(C)cc(C)nc5nn34)CC2)cc1,.,4,139,15,1
O=S1(=O)N=C(N2CCOCC2)c2ccccc21,0.61,0,108,-15,1
